Screening results from PubChem BioAssay.
CYP2C9 activ = increases human cytochrome P450 2C9 activity | P11712 | recombinant CYP2C9, luciferin-H conversion, luminescence; stronger effect = higher value; factor 1 = untreated enzyme, 0 = blocked | activation factor at 5 µM | 1.4% of 96,000 active | AID 1024;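 active = activation factor of 2 or more for CYP2C9 at a 5 µM dose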;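 also: 0 = sulfaphenazole-blocked wells and 1 = vehicle-only wells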
Target sequence (P11712 whole entry, looked up): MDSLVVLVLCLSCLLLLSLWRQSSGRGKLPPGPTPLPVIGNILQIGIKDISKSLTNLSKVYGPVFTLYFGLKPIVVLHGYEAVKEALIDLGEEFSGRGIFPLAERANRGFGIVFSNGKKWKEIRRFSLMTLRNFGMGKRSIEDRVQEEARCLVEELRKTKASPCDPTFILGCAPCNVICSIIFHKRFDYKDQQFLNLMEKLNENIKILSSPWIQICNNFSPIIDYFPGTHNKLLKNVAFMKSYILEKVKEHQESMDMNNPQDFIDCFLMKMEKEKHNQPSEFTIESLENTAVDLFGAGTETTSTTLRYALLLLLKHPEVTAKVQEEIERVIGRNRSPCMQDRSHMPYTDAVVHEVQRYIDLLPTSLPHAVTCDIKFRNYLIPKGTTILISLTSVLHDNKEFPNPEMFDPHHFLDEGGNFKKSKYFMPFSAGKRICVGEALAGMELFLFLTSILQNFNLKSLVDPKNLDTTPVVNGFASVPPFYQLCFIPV
CYP2C19 inhib = human CYP2C19 inhibition; CYP2C19 Supersomes, luciferin-H EGE luminescence, 30 min; inhibition, % at 5 µM; 21% of 96,000 active; AID 778;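 active = CYP2C19 inhibition above a set limit at 5 µM in the primary screen, cut at about 50% in these data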;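 also: plate controls were negative control wells for no effect and 2.5 mM tranylcypromine positive control for full effect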
CYP2C19 activ = activators of human cytochrome P450 2C19; P33261; recombinant CYP2C19, luciferin-H EGE luminescence; stronger effect = higher value; 0 = fully inhibited enzyme, 1 = untreated enzyme; activation factor at 5 µM; 96,000 tested, under 10 active; AID 1025;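 active = activation factor of at least 2 at 5 µM in the primary screen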;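 also: 0 = wells with 2.5 mM tranylcypromine and 1 = vehicle-only wells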
CYP2C9 inh = human CYP2C9 inhibition; AID 777; 20% of 96,000 active; CYP2C9 Supersomes, luciferin-H conversion, luminescence; inhibition, % at 5 µM; P11712;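 active = blocking of liver enzyme CYP2C9 beyond about 50% at 5 µM, limit read from the data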
The depositor's hits bear a star. In the library only some 31% were active in any assay of this set; here they are far more common.

SMILES	CYP2C9 activ	CYP2C19 inhib	CYP2C19 activ	CYP2C9 inh
COc1ccc(NC(=O)CN2CCN(CC(=O)Nc3ccc(OC)c(OC)c3)CC2)cc1	1.1	11	0.9	-8
Cc1cc2c(cc(C(=O)OCC(=O)NCc3ccco3)n2C)s1	1	4	1	2
CCn1cc([N+](=O)[O-])c(C(=O)Nc2nc(-c3ccc(C)cc3)c(C)s2)n1	0.7	13	0.9	27
Cc1cc(C)c(C#N)c(SCS(=O)Cc2ccc(Cl)cc2)n1 (stereo not drawn)	0.4	95*	0.1	59*
O=C1CC(C(=O)NC2CCCCC2)C(c2ccccc2)O1 (stereo not drawn)	1.3	13	0.9	-30
CCCCOc1ccc(Cl)cc1CSc1nnc(C)n1N	0.8	19	0.8	20
Cc1ccc(S(=O)(=O)N(CC(=O)N/N=C/c2ccco2)Cc2ccccc2)cc1	0.6	36	0.6	42
O=C1CC(N2CCN(c3cccc(C(F)(F)F)c3)CC2)C(=O)N1c1ccc(F)cc1 (stereo not drawn)	0.8	11	0.9	20
CCOc1ccc(C(C)=O)cc1COc1ccc(-n2cnnn2)cc1	0.2	97*	0	78*
Cc1oc2c(c1C(=O)Nc1ccc(C(=O)O)cc1)CCCC2	0.7	-8	1.1	33
CCOC(=O)N1CCN(C(=O)Cn2ncc3c2-c2ccccc2OC3)CC1	1.1	-11	1.1	-7
O=C(OCC(=O)N1CCN(C(=O)c2ccco2)CC1)c1ccccc1OCc1ccccc1	0.1	64*	0.4	87*
CC1Cc2ccccc2N1C(=O)CN1C(=O)CN(C)C(=O)c2ccccc21 (stereo not drawn)	1.3	-8	1.1	-31
CCOC(=O)c1c(NC(=O)CC2SC(N)=NC2=O)sc2c1CCCC2 (stereo not drawn)	0.4	18	0.8	64*
COc1ccccc1N1CCN(C(=O)COc2ccc(Cl)cc2)CC1	0.5	80*	0.2	52*
O=c1c2ccccc2c(-c2ccccc2)nn1-c1cc(Cl)ccc1[N+](=O)[O-]	0.7	61*	0.4	29
O=C(O)c1ccc(OCCn2ccnc2)cc1	1.1	-20	1.2	-6
Cc1ccc(C2CC(c3ccccc3OC(F)F)Nc3ncnn32)cc1 (stereo not drawn)	0.9	27	0.7	8
O=C(NCCCc1ccccc1)c1ccccc1	0.9	49	0.5	12
O=C(Nc1nc2c(s1)CCCC2=O)c1cnccn1	0.8	48	0.5	17
O=C(O)CCN1Cc2ccccc2C1=O	1	-5	1	-2
CC1CN(c2cc(=O)n(-c3ccccc3)c(=O)[nH]2)CC(C)O1 (stereo not drawn)	0.9	-10	1.1	8
Cc1c(C(=O)Nc2ccncc2)oc2c1C(=O)CC(C)(C)C2	0.1	99*	0	94*
COc1cc(NC(=O)Cn2nnc(-c3ccncc3)n2)cc(OC)c1	0.1	89*	0.1	92*
FC(F)C(F)(F)C1=CC(c2cccs2)=NCCN1	1.1	15	0.9	-7
SMILES	CYP2C9 activ	CYP2C19 inhib	CYP2C19 activ	CYP2C9 inh
COC(=O)c1nn(-c2ccccc2)c(Sc2ccc(Cl)cc2)c1/C=N/O	0.5	37	0.6	55*
O=C(NCCSc1c[nH]c2ccccc12)c1ccco1	0.4	19	0.8	62*
Cc1ccc(S(=O)(=O)C2(C(=O)NCc3ccc4c(c3)OCO4)CC2)cc1	0.4	69*	0.3	64*
CCn1nnnc1-c1ccc(OC)c(S(=O)(=O)NCCc2ccccc2)c1	0.3	89*	0.1	68*
COC(=O)c1sc(NC(=O)COc2ccccc2OC)nc1C	0.3	30	0.7	67*
Cc1cc(N2CCCCC2)n2ncc(-c3ccccc3)c2n1	1.5	-10	1.1	-46
COc1ccc(NC(=O)c2ccccc2NC(=O)CSc2ccc(Cl)cc2)cc1	0.4	62*	0.4	62*
O=C(c1cccnc1)N1CCN(C(=O)c2ccccc2F)CC1	0.3	51*	0.5	65*
C=CCNC(=O)C1CC(=O)N(c2ccc(OCC(=O)Nc3cccc(OC)c3)cc2)C1 (stereo not drawn)	0.4	19	0.8	56*
Cc1noc(C)c1CSc1nnc(-c2ccncc2)n1-c1cccc(Cl)c1C	0.1	100*	0	94*
O=C(CCS(=O)(=O)c1ccc(Br)cc1)N1CCN(c2ccccc2)CC1	0.6	16	0.8	39
COc1cc(NC(=O)CN2c3cccc4cccc(c34)S2(=O)=O)cc(OC)c1OC	0.9	-8	1.1	9
Cc1cccc(OCCCSc2nc3ccc(C)cc3[nH]2)c1	0.2	86*	0.1	78*
CCc1nc2sc3c(c2c(=O)n1N)CCC3	1	22	0.8	4
CC(C)(C)c1cc(NC(=O)COC(=O)c2ccc3c(=O)n4c(nc3c2)CCC4)n(-c2ccccc2)n1	0.2	77*	0.2	82*
O=C(CCN1C(=O)COc2ccccc21)NCCC1=CCCCC1	0.9	63*	0.4	9
CN(C)S(=O)(=O)N1CCN(C(=O)N(c2ccccc2)c2ccccc2)CC1	0.7	13	0.9	33
CCCc1ccc(OCc2ccc(C(=O)O)o2)c(OC)c1	1.1	-2	1	-12
O=C(CNc1ccccc1)Nc1ccc(F)cc1	0.8	56*	0.4	24
CCn1cc(C(C)NC(=O)COc2ccc(Cl)cc2C)c(C)n1 (stereo not drawn)	0.2	62*	0.4	82*
Cc1oc2c(c1C(=O)NC(Cc1c[nH]c3ccccc13)C(=O)O)CCCC2 (stereo not drawn)	0.2	43	0.6	80*
COc1ccc(OC)c(NC(=O)C2CCCN(S(=O)(=O)c3cccc4nonc34)C2)c1 (stereo not drawn)	0.9	20	0.8	5
Cc1c(C(=O)c2no[n+]([O-])c2C(=O)c2cnn(C)c2C)cnn1C	0.7	38	0.6	27
COC(=O)[C@H](Cc1ccccc1)NC(=O)NCc1cccs1	0.8	63*	0.4	20
O=C(c1cccc(F)c1)N1CCCC(C(=O)N2CCCC2)C1 (stereo not drawn)	1.1	-15	1.1	-5
SMILES	CYP2C9 activ	CYP2C19 inhib	CYP2C19 activ	CYP2C9 inh
NC(=O)c1ccccc1NS(=O)(=O)Cc1ccc(Cl)cc1	1.6	66*	0.3	-57
Cc1onc(-c2ccccc2Cl)c1C(=O)Nc1cccc(-c2cn3cccnc3n2)c1	0.2	62*	0.4	85*
COC(=O)c1nn(-c2ccccc2)c(Cl)c1/C=N/OCc1ccc(Cl)cc1Cl	0.3	29	0.7	67*
COC(=O)C1C(c2ccccc2)C(C(=O)N2CCOCC2)C1c1ccccc1 (stereo not drawn)	0.8	84*	0.2	22
COc1ccc(Nc2nc3ccccc3nc2-n2nc(C)cc2C)cc1	1.1	23	0.8	-14
O=C(Cn1cc2c(n1)CCCCC2)NCc1ccccn1	1.2	39	0.6	-16
Cc1ccc(/C(O)=C2/C(=O)C(=O)N(CCCn3ccnc3)C2c2ccccn2)cc1 (stereo not drawn)	0.8	11	0.9	20
NC(Cc1ccc2nonc2c1)C(=O)O (stereo not drawn)	1	6	0.9	1
C=CCn1c(SCc2c(C)noc2C)nnc1C1COc2ccccc2O1 (stereo not drawn)	0.4	33	0.7	61*
CSc1nc(C)cc(OCC#N)n1	1.2	12	0.9	-23
O=C(Cc1ccc(Cl)c(Cl)c1)OCC(=O)c1ccc[nH]1	0.5	91*	0.1	52*
N#Cc1c(N)c(C(=O)c2ccc(Br)cc2)n2c1CCC2	1	-3	1	2
COc1ccccc1-c1c(C(F)(F)F)oc2cc(OC(=O)c3ccccc3[N+](=O)[O-])ccc2c1=O	0.4	55*	0.5	62*
